Reference: PubChem BioAssay (NCI)
This is part of a sample that, as a whole, favours compounds with a hit. Of some 83,000 tested, about 20% had one in any assay.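 Testing used 96-well plates and a 48-hour single-concentration exposure. Example: -40 means 40% of the starting cells died.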 Unmarked numbers belong to inactive results. Active and inactive are the calls of the source. How the source made its calls: active means growth percent below 10; inactive means the rest.

Tests used:
Experiment in all cases: NCI-60 one-dose screen, 48 h (100 = growth as untreated, 0 = no growth, -100 = all killed)
Conditions in all cases: 10 µM unless noted
[1] = system: SK-MEL-2 melanoma
[2] = system: EKVX NSCLC
[3] = system: SN12C renal
[4] = system: UO-31 renal
[5] = system: TK-10 renal
[6] = system: ACHN renal
[7] = system: CAKI-1 renal
[8] = system: A498 renal
[9] = system: CCRF-CEM leukemia
[10] = system: MOLT-4 leukemia
[11] = system: SR leukemia
[12] = system: RPMI-8226 leukemia
[13] = system: OVCAR-8 ovarian
[14] = system: OVCAR-5 ovarian
[15] = system: OVCAR-4 ovarian
[16] = system: SK-OV-3 ovarian
[17] = system: IGROV1 ovarian
[18] = system: HS 578T breast
[19] = system: NCI/ADR-RES ovarian

Row | Compound | growth [1] | growth [2] | growth [3] | growth [4] | growth [5] | growth [6] | growth [7] | growth [8] | growth [9] | growth [10] | growth [11] | growth [12] | growth [13] | growth [14] | growth [15] | growth [16] | growth [17] | growth [18] | growth [19]
1 | O=C1Nc2cc(Cl)ccc2/C1=C\c1ccc(OCc2ccccc2)cc1 | 111% | 100% | 96% | 76.2% | 154% | 94.8% | 89.3% | 93% | 102% | 99.1% | 105% | 107% | 100% | 101% | 96.3% | 103% | 91.6% | 96.7% | 104%
2 | CCCCCCCCCCCC(=O)NC(C)(C)C(=O)N1CCCC1C(=O)NC(C)(C)C(=O)NC(C)(C)C(=O)N1CCCC1C(=O)NC(C)(C)C(=O)NC(C)(C)C(=O)N1CCCC1C(=O)NC(C)C(=O)NCCC(=O)NC(C)C(=O)NC(C)(C)C(=O)NC(C)(C)C(=O)NC(C)(C)C(=O)NCCC(=O)NC(C)(C)C(=O)NC(C)(C)C(=O)NC(C)(C)C(=O)NC(C)C(=O)NCCC(=O)O (stereo unspecified) | -96.2% (active) | -88.5% (active) | -94% (active) | -99.7% (active) | -97.1% (active) | -100% (active) | -94.2% (active) | -98.5% (active) | -55.6% (active) | -67.9% (active) | -61.5% (active) | -54.4% (active) | -93.4% (active) | -95.4% (active) | -94.5% (active) | -96.9% (active) | -93.8% (active) | -69.8% (active) | -80.9% (active)
3 | Cc1ccccc1N1CCN(C2=C(Cl)C(=O)c3ncccc3C2=O)CC1 | 81.1% | 95.4% | 70.1% | 2.66% (active) | 68.7% | -22.6% (active) | 25.4% | 111% | 0.314% (active) | 10.4% | -24.1% (active) | 11.5% | 70% | 98.4% | 59% | 95.8% | 77.3% | 57.4% | 73.7%
4 | O=C1[C@@H]2Cc3c([nH]c4ccccc34)[C@@H](c3ccc(Cl)cc3)N2C(=O)CN1C1CCN(Cc2ccccc2)CC1 | 92.7% | 54.6% | 55% | 30.5% | 78.9% | 51.4% | 26.2% | 76.1% | 20.1% | 13.5% | -25.3% (active) | 18.9% | 43.9% | 90.1% | 49.1% | 80.5% | 29% | 65.9% | 51.2%
5 | CC/C(=C(/c1ccc(Cl)cc1)c1ccc(OCCN)cc1)c1ccccc1 | 105% | 102% | 104% | 78.2% | 115% | 96.1% | 74.6% | 92.9% | 80.5% | 84.1% | 0.24% (active) | 89.8% | 100% | 119% | 99.3% | 119% | 96.8% | 90.3% | 99.9%
6 | CN(C)CC(=O)Nc1nc(-c2cccc(NS(=O)(=O)c3cccc4c(N(C)C)cccc34)c2)cs1 | 94.1% | 68.9% | 75.3% | 70.4% | 107% | 88.2% | 78.8% | 101% | 83.7% | 80.4% | 74.9% | 60.6% | 82.6% | 105% | 87.1% | 107% | 90.7% | 90.6% | 76.8%
7 | COC(=O)CCCNCCCn1ccc2cc(NCc3cccc(-c4ccccc4)c3C)ccc21 | 95.6% | 73.6% | 73.4% | 54.5% | 115% | 77.8% | 48.4% | 16.4% | 33.8% | 49.5% | -14.7% (active) | 28.3% | 85.2% | 85.4% | 67.6% | 92.8% | 67.1% | 81.8% | 79.4%
8 | CNC(=O)c1cc(Oc2ccc3c(c2)sc2nc(-c4ccc(N(C)C)cc4)cn23)ccn1 | 59.7% | 53.8% | 43% | 33% | 77.2% | 21.7% | 32.3% | 7.34% (active) | 9.49% (active) | 15.1% | 13.2% | 6.21% (active) | 14% | 39.4% | 70.7% | 49.2% | 21.5% | 44.1% | 0.629% (active)
9 | COC(=O)CNC(=O)c1cccc(-c2cc(=O)c3c(OC)c(OC)c(OC)cc3o2)c1 | 105% | 102% | 104% | 86.1% | 109% | 98.9% | 102% | 90.8% | 91.3% | 99.5% | 85% | 94.8% | 98% | 98.1% | 102% | 118% | 99.1% | 99.7% | 99.5%
10 | Cc1ccc([C@H]2c3[nH]c4ccccc4c3C[C@H]3C(=O)N(CCCCCCC(=O)NO)CC(=O)N23)s1 | 84.9% | 69.4% | 85.1% | 71.9% | 64.2% | 85.5% | 60.3% | 76% | 22% | 12.5% | 23% | 27.9% | 44.4% | 52.8% | 79.5% | 86.3% | 55.7% | 76.6% | 94.3%
11 | O=C(O)CC1CCN(c2ccc3nnc(Cl)n3n2)CC1 | 106% | 99.1% | 98.4% | 81.5% | 102% | 98.6% | 95.8% | 90.2% | 111% | 109% | 110% | 111% | 104% | 97.3% | 108% | 96.2% | 102% | 102% | 98.6%
12 | O=C(N/N=C\c1ccc(F)cc1)c1ccc2nc(-c3ccc(Br)cc3)[nH]c2c1 | 83.2% | 53.1% | 29.4% | 55.4% | 42.4% | 12% | 43% | 80.8% | 53.6% | 31.7% | 41.3% | 63.5% | 27.4% | 63.3% | 12.5% | 90.9% | 3.87% (active) | 36.1% | 68.2%
13 | C/C(=N\NC(=O)Nc1ccccc1)c1nnn(-c2ccc([N+](=O)[O-])cc2)c1C | 104% | 103% | 110% | 72.4% | 99.7% | 104% | 94.4% | 105% | 105% | 103% | 100% | 102% | 102% | 112% | 105% | 109% | 112% | 116% | 102%
14 | CC[C@]12C=CCN3CC[C@@]4(c5ccc(OC)cc5N(C)[C@H]4[C@@](O)(C(=O)OC)[C@@H]1OC(=O)CCN1CCc4ccccc4C1)[C@@H]32 | 108% | 88.6% | 99.4% | 71.6% | 98.8% | 99.3% | 80.3% | 94.5% | 82.6% | 80.5% | 82.2% | 78.4% | 94.9% | 96.3% | 91.2% | 103% | 81.5% | 92% | 80.5%
